Consider two molecules from the supplement of paper PMC8728848.

Many of the other results were omitted from the sample, so the strongest signals are more common in it than they were.

Assay in all cases: glycan array binding signal (z-score within array); higher = stronger binding
Holding throughout (details): glycan notation: IUPAC condensed, linker removed

For one assay, the target named is Fuc(a1-2)[Gal(a1-3)]Gal. The method, boiled down:
(§1)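 The binding signal is a Z-score computed within each array. Data were drawn from 3228 arrays in the Consortium for Functional Glycomics database, restricted to those with a known protein sequence. Scores were averaged over arrays of the same protein sequence at different concentrations or buffers, and over linkers, and negative values can be taken as non-binding.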

For a further assay, the target named is Fuc(a1-3)GlcNAc. Put shortly: as §1
Assay [1] has as its target Gal(b1-3)[Neu5Ac(a2-6)]GalNAc. Put shortly:
as §1

For assay [2], the target named is Gal(b1-4)GlcNAc(b1-6)GalNAc. Put shortly: as §1
A further assay has as its target Glc(b1-4)Glc. Put shortly: as §1
Assay [3] concerns the target GlcNAc(b1-4)[GlcNAc(b1-6)]GalNAc. The method, boiled down:
as §1

The target of assay [4] is Man(a1-2)Man(a1-6)[Man(a1-3)]Man(a1-6)[Man(a1-2)Man(a1-2)Man(a1-3)]Man(b1-4)GlcNAc(b1-4)GlcNAc. Put shortly: as §1
For assay [5], the target named is Neu5Ac(a2-3)Gal(b1-3)GalNAc. Put shortly: as §1
In assay [6] the target is Neu5Ac(a2-3)Gal(b1-3)[Neu5Ac(a2-6)]GalNAc. The method, boiled down: as §1
The target in assay [7] is Neu5Ac(a2-6)Gal(b1-4)GlcNAc. Put shortly: as §1
In assay [8] the target is Neu5Ac(a2-8)Neu5Ac(a2-3)Gal(b1-4)Glc. Put shortly:
as §1

Assay [9] concerns the target Neu5Ac9Ac(a2-6)Gal(b1-4)GlcNAc. Put shortly: as §1
Assay [10] addresses Fuc(a1-2)[Gal(a1-4)]Gal(b1-4)GlcNAc. The method, boiled down: as §1
Assay [11] addresses Fuc(a1-2)[GalNAc(a1-3)]Gal(b1-3)GlcNAc. Put shortly: as §1
Assay [12] deals with Fuc(a1-3)[Gal(b1-4)]GlcNAc(b1-4)Gal(b1-4)[Fuc(a1-3)]GlcNAc(b1-4)Gal(b1-4)[Fuc(a1-3)]GlcNAc. The method, boiled down:
as §1

The target in the next assay is Gal(a1-3)Gal(b1-4)Glc. Put shortly: as §1
For the next assay, the target named is Gal(a1-4)Gal(b1-4)GlcNAc. Put shortly:
as §1

In assay [13] the target is Gal(b1-3)[Fuc(a1-4)]GlcNAc. The method, boiled down: as §1
Assay [14] concerns the target Gal(b1-3)[GlcNAc(b1-6)]GalNAc. The method, boiled down: as §1
In another assay the target is GalNAc(b1-3)GalNAc. Put shortly: as §1
For a further assay, the target named is GalNAc(b1-4)GlcNAc. Put shortly: as §1
The next assay concerns the target GlcNAc(b1-3)Gal. The method, boiled down:
as §1

Another assay deals with GlcNAc(b1-3)GalNAc. The method, boiled down: as §1
Assay [15] has as its target GlcNAc(b1-3)[GlcNAc(b1-6)]Gal(b1-4)GlcNAc. Put shortly:
as §1

The target in another assay is Neu5Ac(a2-3)Gal(b1-4)Glc. Put shortly:
as §1

Assay [16] has as its target Neu5Ac(a2-3)Gal(b1-4)GlcNAc(b1-3)Gal(b1-4)GlcNAc. The method, boiled down:
as §1

Assay [17] deals with Neu5Ac(a2-3)Gal(b1-4)GlcNAc(b1-3)Gal(b1-4)[Fuc(a1-3)]GlcNAc. The method, boiled down:
as §1

The target of a further assay is Neu5Ac(b1-6)GalNAc. Put shortly: as §1

B1: TES70 (Toxocara canis), Q9XYV5 (protein)
chain: MISVVLVAIALQISGSYAGACNSINDCGLFETCVNNMCVPDNMGCPMPCQAGQVCVPPNCVAAPAPQPVTTTTAAATTTTSARGRCNANAQCGAFEVCVNGMCQPNNAGCNPPCAANQVCVAPNCVPAPIPPPAQSTTTAPATTRAPPSCPPSWSPFSGHCYYVAVGSFLFNQASDWCTQTNSRPVWFDQSNVGTFGAELYFINVLAASRGVQTYWLGLNRQFGQWVWTNGSPLIFSNWRGSEPDGCCGGNVTCALVNYANPFGQWDDAGCGNIWRNPQGFICKKPLA
For B1, the “glycan array binding signal (z-score)” value with Fuc(a1-2)[Gal(a1-3)]Gal was -0.052; with Fuc(a1-3)GlcNAc it was -0.169; in assay [1] it was 0.002; in assay [2], 0.229; in the assay with Glc(b1-4)Glc, -0.156; in assay [3] it was 0.013. For the same molecule, the “glycan array binding signal (z-score)” value in assay [4] was -0.137; in assay [5], 0.672; in assay [6], -0.065; in [7], 6.41; in assay [8], -0.14; in assay [9] it was -0.172.

B2: F17bG (Escherichia coli), Q47200 (protein)
chain: MTNFYKVFLAVFILVCCNISHAVVSFIGSTENDVGPSQGSYSSTHAMDNLPFVYNTGYNIGYQNANVWRIGGGFCVGLDGKVDLPVVGSLDGQSIYGLTEEVGLLIWMGDTNYSRGTAMSGNSWENVFSGWCVGNYLSTQGLSVHVRPVILKRNSSAQYSVQKTSIGSIRMRPYNGSSAGSVQTTVNFSLNPFTLNDTVTSCRLLTPSAVNVSLAAISAGQLPSSGDEVVAGTTSLKLQCDAGVTVWATLTDATTPSNRSDILTLTGASTATGVGLRIYKNTDSTPLKFGPDSPVKGNENQWQLSTGTETSPSVRLYVKYVNTGEGINPGTVNGISTFTFSYQ
Regarding B2, the “glycan array binding signal (z-score)” value is -0.551 with Fuc(a1-2)[Gal(a1-3)]Gal; -0.657 in assay [10]; -0.567 in assay [11]; -0.507 in assay [12]; -0.565 with Gal(a1-3)Gal(b1-4)Glc; -0.527 with Gal(a1-4)Gal(b1-4)GlcNAc. Besides, the “glycan array binding signal (z-score)” value in assay [13] was -0.578; in [14], 1.08; in the assay with GalNAc(b1-3)GalNAc, 4.47; with GalNAc(b1-4)GlcNAc it was -0.391; with GlcNAc(b1-3)Gal it was 4.21; with GlcNAc(b1-3)GalNAc, 3.86. The “glycan array binding signal (z-score)” value is 5.83 in assay [15]; -0.498 with Neu5Ac(a2-3)Gal(b1-4)Glc; 0.462 in assay [16]; 0.05 in [17]; -0.298 in the assay with Neu5Ac(b1-6)GalNAc.
